The results in this text go back to PubChem BioAssay.

Each structure is given as a SMILES string. Unmarked numbers belong to inactive results. How the calls were made is not given here.

The test system of the experiment is Aerobactin synthetase IucA (Klebsiella pneumoniae hvKP1). The experiment can be described thus: IucA enzyme inhibition, primary screen, biochemical, Spectrum library (AID 1346200).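 Further: 100% = wells without compound and 0% = wells lacking enzyme.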 As to conditions: malachite green pyrophosphate, A620, at 8 µM, active compounds read low.
Regarding `OCC(O)C(O)C(O)C(O)C(O)CO` (stereo not given), the activity remaining is 93%.
As to `CC1NC(=O)NC1=O` (stereo not given), the activity remaining is 97.3%.
Consider `O=C(/C=C/c1ccc(O)c(O)c1)OC(Cc1ccc(O)c(O)c1)C(=O)O` (stereo not given), for which the activity remaining is 116%.
For `Cc1ncc([N+](=O)[O-])n1CC(C)O` (stereo not given), the activity remaining was 112%.
The same measure for `CN1CCN(C(c2ccccc2)c2ccccc2)CC1`: 113%.
Then `CC1(C)OC(=O)NC1=O`, with 115%.
Then `C[C@@H]1OC(O[C@H]2[C@H](OC(=O)[C@]34CCC(C)(C)CC3C3=CCC5[C@@]6(C)CC[C@H](OC7O[C@@H](C)[C@H](O[C@@H]8OC[C@@H](O)[C@H](O)[C@H]8O)[C@@H](O)[C@H]7O)C(C)(C)C6CC[C@@]5(C)[C@]3(C)CC4O)OC[C@H](O)[C@H]2O)[C@H](O)[C@H](O)[C@H]1O[C@@H]1O[C@H](CO)[C@@H](O)[C@H](O)[C@H]1O` (stereo not given in full), with 99.8%; and `CCOC(=O)[C@H](CCc1ccccc1)N[C@@H](C)C(=O)N1Cc2ccccc2C[C@H]1C(=O)O`, with 95.9%.
Turning to `CC(=O)Oc1cccc(C(=O)O)c1OC(C)=O`, the activity remaining was 120%.
Take `COc1cc(O)cc(OC)c1OC`: the activity remaining is 104%.
Then `COC(=O)C1=CO[C@@H](O[C@@H]2O[C@H](CO)[C@@H](O)[C@H](O)[C@H]2O)[C@@H]2[C@@H](C)CC(=O)[C@]12O`, with 109%; and `C[C@@H]1CC[C@]2(C(=O)O)CC[C@]3(C)C(=CCC4[C@@]5(C)CC[C@H](O)C(C)(C)C5CC[C@]43C)C2[C@H]1C` (stereo not given in full), with 128%; and `OCCOCCN1CCN(C2=Nc3ccccc3Sc3ccccc32)CC1`, with 105%.
The same measure for `N[C@@H](Cc1cc(I)c(Oc2cc(I)c(O)c(I)c2)c(I)c1)C(=O)O`: 117%; for `CC(=O)Nc1cccc(O)c1`: 120%.
Then `CC(=O)OCC(=O)[C@@]12OC3(CCCC3)O[C@@H]1CC1C3CCC4=CC(=O)C=C[C@]4(C)[C@@]3(F)[C@@H](O)C[C@@]12C` (stereo not given in full), with 90.4%.
In the case of `CC(C)(C)NCC(O)COc1cccc2c1C[C@H](O)[C@H](O)C2` (stereo not given in full), the activity remaining was 103%.
In the case of `NCC1CCC(C(=O)O)CC1` (stereo not given), the activity remaining is 102%.
The same measure for `C[C@H](CCC(=O)O)[C@H]1CCC2C3C(CC[C@@]21C)[C@@]1(C)CC[C@@H](O)C[C@H]1C[C@@H]3O` (stereo not given in full): 105%; for `CC(=O)O[C@@H]1c2c(ccc3ccc(=O)oc23)OC(C)(C)[C@@H]1OC(=O)CC(C)C`: 103%.
For `Nc1ncnc2c1ncn2C1C[C@H](O)[C@@H](CO)O1` (stereo not given in full), the activity remaining was 125%.
The same measure for `Cc1cc(C)cc(OCC2CNC(=O)O2)c1` (stereo not given): 113%.
The same measure for `C[C@@H]1CC[C@@]2(OC1)O[C@H]1CC3C4CC[C@H]5C[C@@H](O)CC[C@]5(C)C4CC[C@]3(C)[C@H]1[C@@H]2C` (stereo not given in full): 101%; for `CC(C(=O)O)c1ccc2c(c1)[nH]c1ccc(Cl)cc12` (stereo not given): 109%; for `COc1cc([C@@H]2c3cc4c(cc3C(OC3O[C@@H]5COC(C)O[C@H]5[C@H](O)[C@H]3O)C3COC(=O)[C@@H]32)OCO4)cc(OC)c1O` (stereo not given in full): 102%.
As to `O=c1c(-c2cc(O)c(O)c(O)c2)coc2cc(O)c(O)c(O)c12`, the activity remaining is 93.2%.
With `O=C1C=C(O)c2ccccc2C1=O`, the activity remaining was 123%.
The same measure for `Cc1cc(OC(=O)c2c(C)cc(O)cc2O)cc(O)c1C(=O)O`: 115%.
Then `CON=C1C[C@]2(C[C@@H]3C[C@@H](C/C=C(\C)C[C@@H](C)/C=C/C=C4\CO[C@@H]5[C@H](O)C(C)=C[C@@H](C(=O)O3)[C@]45O)O2)O[C@H](/C(C)=C/C(C)C)[C@H]1C`, with 93.8%.
As for `C=CCCCCCCCCCCCC(O)CC(O)COC(C)=O` (stereo not given) (tested in a mixture with another compound), the activity remaining was 81.7%.
Then `CC(=O)OCC(=O)[C@@]1(O)CCC2C3CC[C@@H]4C[C@H](O)CC[C@]4(C)C3C(=O)C[C@@]21C` (stereo not given in full), with 97.5%; and `COc1cc(OC)c2ccc(=O)oc2c1`, with 112%.
In the case of `CCCCOc1ccc(CC(=O)NO)cc1`, the activity remaining was 80.8%.
The same measure for `C=C[C@@H](C1=CC(=O)C(OC)=C(OC)C1=O)c1ccccc1`: 128%; for `CO[C@H]1C[C@H](O[C@H]2[C@H](C)[C@@H](OC3O[C@H](C)C[C@H](N(C)C)[C@H]3O)[C@@H](C)C[C@]3(CO3)C(=O)[C@H](C)[C@@H](O)[C@@H](C)[C@@H](C)OC(=O)[C@@H]2C)O[C@@H](C)[C@@H]1O` (stereo not given in full): 107%.
